Results: PubChem BioAssay AID1159580 (chemical genetic matrix, 2015)
Out of some 5,500 compounds screened, about 2,000 (36%) were called active. Not shown: some 18% with an inconclusive outcome. Cut-off read from the data, not from the text of the source: active = normalized growth mostly below about 0.91 (no sharp cut-off); inconclusive = no clear call, values can overlap the other calls; inactive = mostly above about 0.92. The list shows a part of the results.

Assay: chemical genetic growth profiling, strain panel (AID 1159580);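 note: tested at 20 µM; growth read once vehicle control cultures reached saturation at 30 °C; 1 = growth at the plate median or of vehicle wells; lower values mean less growth of the strain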
Conditions: growth OD
[1] = S. cerevisiae deletion strains, locus YAL013W, strain DEP1, stronger effect = lower value
[2] = S. cerevisiae deletion strains, locus YBR229C, strain ROT2, stronger effect = lower value
[3] = S. cerevisiae deletion strains, locus YDL101C, strain DUN1, stronger effect = lower value
[4] = S. cerevisiae deletion strains, locus YDR150W, strain NUM1, stronger effect = lower value
[5] = S. cerevisiae deletion strains, locus YEL061C, strain CIN8, stronger effect = lower value
[6] = S. cerevisiae deletion strains, locus YGR078C, strain PAC10, stronger effect = lower value
[7] = S. cerevisiae deletion strains, locus YHR030C, strain SLT2, stronger effect = lower value
[8] = S. cerevisiae deletion strains, locus YHR087W, strain rtc3, stronger effect = lower value
[9] = S. cerevisiae deletion strains, locus YJR043C, strain POL32, stronger effect = lower value
[10] = S. cerevisiae deletion strains, locus YJR075W, strain HOC1, stronger effect = lower value
[11] = S. cerevisiae deletion strains, locus YKL190W, strain CNB1, stronger effect = lower value
[12] = S. cerevisiae deletion strains, locus YLR039C, strain RIC1, stronger effect = lower value
[13] = S. cerevisiae deletion strains, locus YLR058C, strain SHM2 (second series), stronger effect = lower value
[14] = S. cerevisiae deletion strains, locus YLR085C, strain ARP6, stronger effect = lower value
[15] = S. cerevisiae deletion strains, locus YLR262C, strain YPT6, stronger effect = lower value
[16] = S. cerevisiae deletion strains, locus YML094W, strain GIM5, stronger effect = lower value
[17] = S. cerevisiae deletion strains, locus YMR219W, strain ESC1, stronger effect = lower value
[18] = S. cerevisiae deletion strains, locus YMR263W, strain SAP30, stronger effect = lower value
[19] = S. cerevisiae deletion strains, locus YNL153C, strain GIM3, stronger effect = lower value
[20] = S. cerevisiae deletion strains, locus YNL298W, strain CLA4 (second series), stronger effect = lower value
[21] = S. cerevisiae deletion strains, locus YNL322C, strain KRE1, stronger effect = lower value
[22] = S. cerevisiae deletion strains, locus YNR030W, strain Alg12, stronger effect = lower value
[23] = S. cerevisiae deletion strains, locus YPL055C, strain LGE1, stronger effect = lower value
[24] = S. cerevisiae deletion strains, locus YPL241C, strain CIN2, stronger effect = lower value
[25] = S. cerevisiae deletion strains, locus YPR135W, strain CTF4, stronger effect = lower value

Measured: normalized growth

NC(N)=NC(N)=Nc1ccc2c(c1)OCCO2
inactive: [1] 0.987 | [2] 1.01 | [3] 1.01 | [4] 0.918 | [5] 0.995 | [6] 0.99 | [7] 0.983 | [8] 1.01 | [9] 0.989 | [10] 0.993 | [11] 0.994 | [12] 1 | [13] 0.994 | [14] 0.963 | [15] 0.998 | [16] 1.06 | [17] 0.996 | [18] 0.943 | [19] 1.01 | [20] 0.993 | [21] 1 | [22] 0.995 | S. cerevisiae deletion strains, locus YOL006C, strain TOP1, stronger effect = lower value 1.03 | [23] 0.993 | [24] 0.927 | [25] 1.01 | S. cerevisiae strains, strain wild type, stronger effect = lower value 0.995

NNC(=S)Nc1ccc2c(c1)OCCO2
inactive: [1] 1.01 | [2] 1.01 | [3] 1.01 | S. cerevisiae deletion strains, locus YDL134C, strain PPH21, stronger effect = lower value 1.01 | [4] 0.956 | [5] 0.983 | [6] 0.991 | S. cerevisiae deletion strains, locus YGR229C, strain SMI1, stronger effect = lower value 0.986 | [7] 1.02 | [8] 1.05 | [9] 1 | [10] 1.05 | [11] 0.99 | [12] 0.983 | [13] 1.01 | [14] 0.939 | [15] 1.01 | [16] 0.944 | [17] 1.02 | [18] 0.996 | S. cerevisiae deletion strains, locus YMR307W, strain GAS1, stronger effect = lower value 0.954 | S. cerevisiae deletion strains, locus YNL128W, strain TEP1, stronger effect = lower value 0.976 | [19] 0.994 | [20] 0.992 | [21] 1.02 | [23] 0.967 | [24] 1.1 | [25] 0.823
active: [22] 0.806

CC(C)C[C@@H](CN)CC(=O)O
inactive: S. cerevisiae deletion strains, locus YAL021C, strain ccr4, stronger effect = lower value 1.04 | S. cerevisiae deletion strains, locus YAL026C, strain drs2, stronger effect = lower value 1.03 | S. cerevisiae deletion strains, locus YAL030W, strain snc1, stronger effect = lower value 1.02 | S. cerevisiae deletion strains, locus YBL061C, strain skt5, stronger effect = lower value 1.01 | S. cerevisiae deletion strains, locus YBR009C, strain hhf1, stronger effect = lower value 1 | S. cerevisiae deletion strains, locus YBR023C, strain chs3, stronger effect = lower value 1.02 | S. cerevisiae deletion strains, locus YBR171W, strain sec66, stronger effect = lower value 1.02 | S. cerevisiae deletion strains, locus YBR231C, strain swc5, stronger effect = lower value 0.994 | S. cerevisiae deletion strains, locus YBR279W, strain paf1, stronger effect = lower value 1.02 | S. cerevisiae deletion strains, locus YCL011C, strain gbp2, stronger effect = lower value 1.03 | S. cerevisiae deletion strains, locus YCL016C, strain dcc1, stronger effect = lower value 1.04 | S. cerevisiae deletion strains, locus YCL061C, strain MRC1, stronger effect = lower value 1.02 | S. cerevisiae deletion strains, locus YCL069W, strain vba3, stronger effect = lower value 1.04 | S. cerevisiae deletion strains, locus YCR088W, strain abp1, stronger effect = lower value 1.02 | S. cerevisiae deletion strains, locus YDL005C, strain med2, stronger effect = lower value 1.02 | S. cerevisiae deletion strains, locus YDL040C, strain nat1, stronger effect = lower value 1.01 | S. cerevisiae deletion strains, locus YDR001C, strain nth1, stronger effect = lower value 1.01 | S. cerevisiae deletion strains, locus YDR069C, strain doa4, stronger effect = lower value 1.01 | S. cerevisiae deletion strains, locus YDR137W, strain rgp1, stronger effect = lower value 1.06 | S. cerevisiae deletion strains, locus YDR159W, strain sac3, stronger effect = lower value 0.965 | S. cerevisiae deletion strains, locus YDR195W, strain ref2 0.977 | S. cerevisiae deletion strains, locus YDR297W, strain sur2, stronger effect = lower value 1.01 | S. cerevisiae deletion strains, locus YDR334W, strain swr1, stronger effect = lower value 1.02 | S. cerevisiae deletion strains, locus YDR335W, strain msn5, stronger effect = lower value 1.04 | S. cerevisiae deletion strains, locus YDR392W, strain spt3, stronger effect = lower value 0.954 | S. cerevisiae deletion strains, locus YEL003W, strain gim4, stronger effect = lower value 1.01 | S. cerevisiae deletion strains, locus YEL037C, strain rad23, stronger effect = lower value 1.01 | S. cerevisiae deletion strains, locus YEL061C, strain CIN8 (second series), stronger effect = lower value 1.01 | S. cerevisiae deletion strains, locus YER015W, strain faa2, stronger effect = lower value 1 | S. cerevisiae deletion strains, locus YER016W, strain bim1, stronger effect = lower value 1.04 | S. cerevisiae deletion strains, locus YER111C, strain swi4, stronger effect = lower value 1.02 | S. cerevisiae deletion strains, locus YER155C, strain BEM2 (second series), stronger effect = lower value 1 | S. cerevisiae deletion strains, locus YFR010W, strain ubp6, stronger effect = lower value 1.01 | S. cerevisiae deletion strains, locus YGL167C, strain pmr1, stronger effect = lower value 1.02 | S. cerevisiae deletion strains, locus YGL173C, strain kem1, stronger effect = lower value 1.01 | S. cerevisiae deletion strains, locus YGL227W, strain vid30, stronger effect = lower value 1.01 | S. cerevisiae deletion strains, locus YGL240W, strain doc1, stronger effect = lower value 1 | S. cerevisiae deletion strains, locus YGL253W, strain hxk2, stronger effect = lower value 1.02 | S. cerevisiae deletion strains, locus YHR013C, strain ard1, stronger effect = lower value 1.05 | S. cerevisiae deletion strains, locus YHR027C, strain rpn1, stronger effect = lower value 1.01 | [7] 1.09 | S. cerevisiae deletion strains, locus YHR079C, strain IRE1, stronger effect = lower value 0.981 | S. cerevisiae deletion strains, locus YHR142W, strain chs7, stronger effect = lower value 1.03 | S. cerevisiae deletion strains, locus YJL092W, strain hpr5, stronger effect = lower value 1.01 | S. cerevisiae deletion strains, locus YJL095W, strain BCK1 (second series), stronger effect = lower value 1.02 | S. cerevisiae deletion strains, locus YJL095W, strain BCK1, stronger effect = lower value 0.989 | S. cerevisiae deletion strains, locus YJL115W, strain asf1, stronger effect = lower value 1.03 | S. cerevisiae deletion strains, locus YJL129C, strain trk1, stronger effect = lower value 1.03 | S. cerevisiae deletion strains, locus YJL154C, strain vps35, stronger effect = lower value 1.02 | S. cerevisiae deletion strains, locus YJL164C, strain tpk1, stronger effect = lower value 1 | S. cerevisiae deletion strains, locus YJL166W, strain qcr8, stronger effect = lower value 1.01 | S. cerevisiae deletion strains, locus YJL187C, strain SWE1, stronger effect = lower value 1.01 | S. cerevisiae deletion strains, locus YJR066W, strain TOR1, stronger effect = lower value 0.959 | S. cerevisiae deletion strains, locus YKL160W, strain elf1, stronger effect = lower value 1.04 | S. cerevisiae deletion strains, locus YKR026C, strain gcn3, stronger effect = lower value 1.01 | S. cerevisiae deletion strains, locus YKR091W, strain srl3, stronger effect = lower value 1.01 | S. cerevisiae deletion strains, locus YLL001W, strain dnm1, stronger effect = lower value 0.995 | S. cerevisiae deletion strains, locus YLL026W, stronger effect = lower value 1.01 | S. cerevisiae deletion strains, locus YLL041C, strain sdh2, stronger effect = lower value 1.03 | S. cerevisiae deletion strains, locus YLR027C, strain aat2, stronger effect = lower value 1.02 | S. cerevisiae deletion strains, locus YLR113W, strain HOG1, stronger effect = lower value 0.992 | S. cerevisiae deletion strains, locus YLR221C, strain rsa3, stronger effect = lower value 0.998 | S. cerevisiae deletion strains, locus YLR258W, strain gsy2, stronger effect = lower value 1.04 | S. cerevisiae deletion strains, locus YLR262C, strain YPT6 (second series), stronger effect = lower value 1.02 | S. cerevisiae deletion strains, locus YLR320W, strain mms22, stronger effect = lower value 0.981 | S. cerevisiae deletion strains, locus YLR342W, strain FKS1, stronger effect = lower value 1.04 | S. cerevisiae deletion strains, locus YLR357W, strain rsc2, stronger effect = lower value 0.987 | S. cerevisiae deletion strains, locus YLR370C, strain arc18, stronger effect = lower value 1.03 | S. cerevisiae deletion strains, locus YLR384C, strain iki3, stronger effect = lower value 1.02 | S. cerevisiae deletion strains, locus YML120C, strain ndi1, stronger effect = lower value 1.01 | S. cerevisiae deletion strains, locus YMR058W, strain fet3, stronger effect = lower value 1.02 | S. cerevisiae deletion strains, locus YMR125W, strain sto1, stronger effect = lower value 1.02 | S. cerevisiae deletion strains, locus YMR129W, stronger effect = lower value 1.02 | S. cerevisiae deletion strains, locus YMR205C, strain PFK2, stronger effect = lower value 0.993 | S. cerevisiae deletion strains, locus YMR231W, strain pep5, stronger effect = lower value 1.01 | S. cerevisiae deletion strains, locus YNL071W, strain lat1, stronger effect = lower value 1.02 | S. cerevisiae deletion strains, locus YNL183C, strain NPR1, stronger effect = lower value 0.923 | S. cerevisiae deletion strains, locus YNL209W, strain ssb2, stronger effect = lower value 1.01 | S. cerevisiae deletion strains, locus YNL248C, strain rpa49, stronger effect = lower value 1.01 | S. cerevisiae deletion strains, locus YNL322C, strain KRE1 (second series), stronger effect = lower value 1.02 | S. cerevisiae deletion strains, locus YNR049C, strain mso1, stronger effect = lower value 1.01 | S. cerevisiae deletion strains, locus YOR001W, strain rrp6, stronger effect = lower value 1.01 | S. cerevisiae deletion strains, locus YOR070C, strain gyp1, stronger effect = lower value 1.02 | S. cerevisiae deletion strains, locus YOR080W, strain dia2, stronger effect = lower value 1.03 | S. cerevisiae deletion strains, locus YOR083W, strain WHI5, stronger effect = lower value 0.974 | S. cerevisiae deletion strains, locus YOR106W, strain vam3, stronger effect = lower value 1.03 | S. cerevisiae deletion strains, locus YOR231W, strain MKK1, stronger effect = lower value 0.982 | S. cerevisiae deletion strains, locus YOR265W, strain rbl2, stronger effect = lower value 0.999 | S. cerevisiae deletion strains, locus YOR270C, strain vph1, stronger effect = lower value 1.12 | S. cerevisiae deletion strains, locus YOR290C, strain snf2, stronger effect = lower value 1.06 | S. cerevisiae deletion strains, locus YPL051W, strain arl3, stronger effect = lower value 1.04 | S. cerevisiae deletion strains, locus YPL078C, strain atp4, stronger effect = lower value 1.04 | S. cerevisiae deletion strains, locus YPL106C, strain sse1, stronger effect = lower value 1.02 | S. cerevisiae deletion strains, locus YPL240C, strain hsp82, stronger effect = lower value 1.02 | S. cerevisiae deletion strains, locus YPL256C, strain CLN2, stronger effect = lower value 0.984
